Drawing on PubChem BioAssay (NCI), this text covers growth for eight compounds.

Among the test systems are NCI-H23 lung; NCI-H226 lung; NCI-H322M lung; HOP-62 NSCLC; NCI-H460 lung; HOP-92 NSCLC; NCI-H522 lung; A549/ATCC NSCLC; 786-0 renal; COLO 205 colon; DU-145 prostate; K-562 leukemia; MALME-3M melanoma; MDA-MB-231 breast; RXF 393 renal; SF-268 CNS; SF-295 CNS; SF-539 CNS; UACC-257 melanoma; M14 melanoma.
Holding throughout (assay): NCI-60 one-dose screen, 48 h (100 = growth as untreated, 0 = no growth, -100 = all killed)
Holding throughout (settings): 10 µM unless noted

Structures are written as SMILES. About 83,000 compounds went through this panel and 20% of them were active in at least one assay; those are over-represented in the sample as a whole.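 Negative percent growth values reflect cell death: -40 means 40% of the cells present at the start died, and -100 means all died.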 Unmarked numbers belong to inactive results. Calls of active or inactive are those of the source. The calls were made as follows: active = growth percent below 10; inactive = the rest.

For `Cc1ccc(-c2cc(-c3cccnc3)[nH]c(=O)c2C#N)cc1`, the growth is 103% in the test with NCI-H23 lung; 99.2% in the test on NCI-H226 lung; 103% in the test with NCI-H322M lung; 107% with HOP-62 NSCLC; 107% with NCI-H460 lung; 97.9% in the test with HOP-92 NSCLC. Further, the growth with NCI-H522 lung is 94%; in the test on A549/ATCC NSCLC, 102%; in the test with 786-0 renal, 101%; with COLO 205 colon, 118%; with DU-145 prostate it was 110%; in the test on K-562 leukemia, 108%. For the same compound, the growth with MALME-3M melanoma is 112%; with MDA-MB-231 breast it was 109%; in the test on RXF 393 renal, 105%; in the test on SF-268 CNS, 99.3%; in the test with SF-295 CNS it was 102%; in the test with SF-539 CNS, 99.9%. Also, the growth in the test with UACC-257 melanoma is 108%; with M14 melanoma, 112%.

For the compound `Cc1ccc2nc(NC(=O)CSc3nc(-c4ccccc4)c(C#N)c(=O)n3Cc3ccccc3)sc2c1`, the growth was 85.9% in the test on NCI-H23 lung; 85.2% in the test with NCI-H226 lung; 96.4% in the test with NCI-H322M lung; 77.8% with HOP-62 NSCLC; 98.3% with NCI-H460 lung; 54.9% in the test with HOP-92 NSCLC. Besides, the growth was 30.5% with NCI-H522 lung; 104% with A549/ATCC NSCLC; 99.3% with 786-0 renal; 104% in the test with COLO 205 colon; 103% in the test with DU-145 prostate; 73.3% with K-562 leukemia. Moreover, the growth in the test with MALME-3M melanoma is 78.6%; with MDA-MB-231 breast it was 82.5%; in the test on RXF 393 renal, 75.8%; in the test on SF-268 CNS, 92.1%; in the test with SF-295 CNS, 95.3%; in the test with SF-539 CNS it was 90.4%. Further, the growth was 98.3% in the test with UACC-257 melanoma and 88.1% with M14 melanoma.

`c1ccc(-c2nc([P+](c3ccccc3)(c3ccccc3)c3ccccc3)c(N3CCOCC3)o2)cc1`: the growth was 2.61% (active) with NCI-H23 lung; 34.7% in the test with NCI-H226 lung; 21% with NCI-H322M lung; -2.79% (active) in the test with HOP-62 NSCLC; 10.1% in the test on NCI-H460 lung; -21.4% (active) with HOP-92 NSCLC. Also, the growth in the test on NCI-H522 lung was -3.16% (active); in the test on A549/ATCC NSCLC, 15.4%; with 786-0 renal, 27.3%; in the test with COLO 205 colon, -64.5% (active); in the test with DU-145 prostate, 18.6%; in the test on K-562 leukemia, 10.4%. In addition, the growth was 4.6% (active) in the test with MALME-3M melanoma; -14.8% (active) with MDA-MB-231 breast; -4.62% (active) with RXF 393 renal; 18.3% in the test with SF-268 CNS; 0.0601% (active) with SF-295 CNS; 6.52% (active) with SF-539 CNS. Moreover, the growth in the test with UACC-257 melanoma is -9.47% (active); in the test on M14 melanoma it was 4.76% (active).

On to `CN(C)CCCn1c(=O)c2ccccc2c2ccccc21`, for which the growth is 76.8% in the test on NCI-H23 lung; 87.6% in the test with NCI-H226 lung; 98.5% in the test on NCI-H322M lung; 80.1% in the test on HOP-62 NSCLC; 66.5% in the test on NCI-H460 lung; 45.5% in the test with HOP-92 NSCLC. For the same compound, the growth with NCI-H522 lung was 53.1%; in the test with A549/ATCC NSCLC, 87.2%; in the test with 786-0 renal, 68.4%; with DU-145 prostate it was 44.1%; in the test with K-562 leukemia it was 88.1%; with MALME-3M melanoma, 100%. Also, the growth with MDA-MB-231 breast was 67%; in the test on RXF 393 renal it was 74.7%; in the test with SF-268 CNS, 68.2%; with SF-295 CNS, 83.3%; with SF-539 CNS, 85.6%; in the test with UACC-257 melanoma it was 93.8%. In the test on M14 melanoma, the growth is 87.8%.

As to `O=C(CSc1nccc(Nc2ccc(S(=O)(=O)Nc3nccs3)cc2)n1)c1ccc(F)cc1`, the growth was 97.6% in the test with NCI-H23 lung; 102% in the test on NCI-H226 lung; 106% in the test on NCI-H322M lung; 106% with HOP-62 NSCLC; 106% in the test with NCI-H460 lung; 106% in the test with HOP-92 NSCLC. For the same compound, the growth with NCI-H522 lung was 88.6%; in the test with A549/ATCC NSCLC, 104%; with 786-0 renal, 103%; in the test on DU-145 prostate, 105%; in the test on K-562 leukemia it was 113%; with MALME-3M melanoma, 103%. Besides, the growth in the test on MDA-MB-231 breast is 113%; with RXF 393 renal, 112%; in the test with SF-268 CNS, 105%; in the test with SF-295 CNS, 103%; with SF-539 CNS it was 100%; in the test with UACC-257 melanoma, 96.5%. Further, in the test on M14 melanoma, the growth was 101%.

Turning to `CC(=O)n1c(-c2ccc(Cl)cc2)nc2c(c1=O)C(c1ccc(Cl)cc1)c1sc3c(Cl)cccc3c1O2` (stereo not given), the growth with NCI-H23 lung is -0.859% (active); with NCI-H226 lung, 9.2% (active); with NCI-H322M lung, 16.7%; with HOP-62 NSCLC it was 7.03% (active); with NCI-H460 lung it was -30.4% (active); in the test with HOP-92 NSCLC, 1.47% (active). For the same compound, the growth was -32.9% (active) in the test on NCI-H522 lung; -63.7% (active) with A549/ATCC NSCLC; -50.1% (active) in the test with 786-0 renal; 2.09% (active) in the test with DU-145 prostate; -0.184% (active) in the test with K-562 leukemia; 51.8% in the test with MALME-3M melanoma. Moreover, the growth in the test on MDA-MB-231 breast is -28.8% (active); with RXF 393 renal, -25.4% (active); in the test on SF-268 CNS, -0.0873% (active); in the test on SF-295 CNS it was -20% (active); in the test on SF-539 CNS, -63.2% (active); in the test with UACC-257 melanoma, 21.3%. Besides, the growth in the test with M14 melanoma was -39.3% (active).

Regarding `COC(=O)CCC1=C(C)C2=NC1=CC1=NC(=CC3=NC(=Cc4[nH]c(/c(=C(/C)O)c4C)=C2)C(C(C)=O)=C3C)C(C)=C1CCC(=O)OC`, the growth is 99.8% with NCI-H23 lung; 83.9% in the test on NCI-H226 lung; 102% in the test with NCI-H322M lung; 98.8% in the test with HOP-62 NSCLC; 103% in the test with NCI-H460 lung; 88.2% with HOP-92 NSCLC. Besides, the growth with NCI-H522 lung is 98.8%; in the test on A549/ATCC NSCLC, 88.6%; in the test on 786-0 renal, 105%; in the test on DU-145 prostate, 110%; in the test on K-562 leukemia, 112%; in the test on MALME-3M melanoma, 96%. The growth was 103% in the test on MDA-MB-231 breast; 112% with RXF 393 renal; 98.9% in the test with SF-268 CNS; 104% in the test with SF-295 CNS; 97.7% in the test on SF-539 CNS; 90.3% in the test with UACC-257 melanoma. In addition, the growth with M14 melanoma is 108%.

As to `Cc1c(C(=O)N[C@@H](Cc2ccccc2)C(=O)C(=O)NCCc2ccccc2)[nH]c2ccccc2c1=O`, the growth was 93.5% in the test with NCI-H23 lung; 101% in the test on NCI-H226 lung; 96.2% in the test on NCI-H322M lung; 111% in the test with HOP-62 NSCLC; 87.2% in the test on NCI-H460 lung; 116% with HOP-92 NSCLC. Besides, the growth with NCI-H522 lung is 97.6%; in the test on A549/ATCC NSCLC, 98.8%; in the test on 786-0 renal, 107%; in the test on DU-145 prostate, 101%; with K-562 leukemia it was 91.7%; in the test with MALME-3M melanoma, 103%. Moreover, the growth was 97.7% in the test on MDA-MB-231 breast; 112% in the test with RXF 393 renal; 98.6% with SF-268 CNS; 103% in the test on SF-295 CNS; 102% with SF-539 CNS; 101% in the test with UACC-257 melanoma. In the test on M14 melanoma, the growth is 110%.
